IL1B secr inh: inflammasome signaling inhibition, IL-1 beta readout; THP-1 LPS/ATP IL-1B secretion, AlphaLISA, 16 h; stronger effect = lower value; activity change, % at 57.5 µM; 360,000 tested, 4.7% active; in the data active = activity change below about -50%; inconclusive = mostly about -30% to -49%; also: % is scaled to controls: 0 for no effect and ±100 for the full control effect
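THP-1 cells pretreated 1 hr with compounds (up to 57.5 uM final), then stimulated with LPS (250 ng/mL final) plus ATP (1.25 mM final); secreted IL-1B measured by AlphaLISA after 16 hr, decreased signal indicating inhibition.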
S-ASM inh: human S-ASM enzyme inhibition; Potency, µM (doses to about 57.5 µM), for the others: at the top dose activity change, negative = inhibition, most hits filed as inhibitors; placental ASM, HMU-PC fluorogenic substrate, 60 min; AID 504937; 340,000 tested, 0.006% active; also: potency is read from the fitted curve at half-maximal effect
Target sequence (P17405 47-631 limits assumed): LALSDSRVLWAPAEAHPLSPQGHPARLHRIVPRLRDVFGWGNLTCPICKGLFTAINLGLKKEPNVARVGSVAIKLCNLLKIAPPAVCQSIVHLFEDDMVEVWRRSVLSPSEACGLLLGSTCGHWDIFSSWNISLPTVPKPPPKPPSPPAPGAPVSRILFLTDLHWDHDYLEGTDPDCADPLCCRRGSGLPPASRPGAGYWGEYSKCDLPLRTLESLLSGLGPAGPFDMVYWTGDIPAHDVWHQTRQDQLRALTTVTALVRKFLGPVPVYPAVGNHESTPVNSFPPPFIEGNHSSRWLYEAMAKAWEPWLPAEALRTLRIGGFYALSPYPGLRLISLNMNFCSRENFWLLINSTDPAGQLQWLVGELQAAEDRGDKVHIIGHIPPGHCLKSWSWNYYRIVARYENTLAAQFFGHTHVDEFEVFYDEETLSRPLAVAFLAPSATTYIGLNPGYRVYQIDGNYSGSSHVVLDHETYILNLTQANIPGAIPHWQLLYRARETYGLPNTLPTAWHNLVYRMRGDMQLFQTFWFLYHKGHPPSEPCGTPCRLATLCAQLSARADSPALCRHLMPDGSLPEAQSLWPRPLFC
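Human placenta-derived ASM enzyme was preincubated with compound for 10 minutes at room temperature, then given fluorogenic substrate HMU-PC0 (9 uM final) for 60 minutes at 37 °C; a pH 10 stop preceded fluorescence reading at Ex 386/Em 447 nm.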
TGFb inhibitor: TGF-b pathway inhibition; AID 588855; Potency, µM (titrated, usually from 46.1 µM), for inactives: top-dose activity, negative = inhibition, hits mostly inhibitors; 410,000 tested, 1.2% active; HepG2 CAGA-GFP TGF-b/SMAD3 reporter, GFP fluorescence, 18 h; TGF-beta stimulated, 500 pg/mL final; also: potency is read from the fitted curve at half-maximal effect; % is scaled to controls: 0 for no effect and ±100 for the full control effect; nearly all actives have a fitted effect of over 65% in size
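Smad-responsive CAGA-GFP expression was quantified in HEPG2 cells exposed to compounds and 500 pg/mL final TGF-beta for 18 h at 37 degrees C; unstimulated wells defined full inhibition.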
TDP1 cell CPT: growth inhibition of DT40 Tdp1-/-;hTDP1 cells with camptothecin (screen for TDP1 inhibitors) | AID 686979 | Potency, µM (doses to about 46.2 µM), for the others: at the top dose activity change, negative = growth inhibition, hits mostly inhibitors | chicken DT40 Tdp1-/-;hTDP1 cells + 20 nM CPT, ATP luminescence, 48 h | 420,000 tested, 12% active; also: potency is read from the fitted curve at half-maximal effect; % is scaled to controls: 0 for no effect and ±100 for the full control effect; nearly all actives have a fitted effect of over 55% in size
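Chicken DT40 Tdp1-/- cells complemented with human TDP1, 400 cells/well, exposed to compounds plus 20 nM camptothecin for at least 48 h at 37 C; viability read as ATP content by CellTiter-Glo luminescence.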
HepG2 tox: HepG2 cytotoxicity, counter-screen for TGF-b inhibitors; HepG2 CAGA-GFP viability, ATP luminescence, 18 h; Potency, µM (highest dose often 46.1 µM), for the others: at the top dose activity change, negative = cytotoxicity, usual class: cytotoxic; 410,000 tested, 0.76% active; AID 588856; also: potency is read from the fitted curve at half-maximal effect
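HepG2 CAGA-GFP cells (1000/well, DMEM with 1% FBS) received compound, then TGF-beta at 500 pg/mL final, and were incubated 18 hours at 37 degrees C. Viability was read by CellTiter-Glo luminescence. Media-only wells were set as complete cell-killing and DMSO as no toxicity.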
DT40 TDP1 no CPT: qHTS for Inhibitors of human tyrosyl-DNA phosphodiesterase 1 (TDP1): qHTS in cells in absence of CPT; DT40 Tdp1-/- hTDP1 cells, no CPT, ATP luminescence, 48 h; Potency, µM (top dose mostly 46.2 µM), for inactives: top-dose activity change, negative = growth inhibition, hits mostly inhibitors; 420,000 tested, 15% active; AID 686978, 2013; also: potency is read from the fitted curve at half-maximal effect; % is scaled to controls: 0 for no effect and ±100 for the full control effect; nearly all actives have a fitted effect of over 55% in size
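Readout: luminescence from CellTiter-Glo after 30 min in the dark at RT. Cells: DT40 Tdp1-/- with stable hTDP1, 400/well. Exposure: compounds alone, ≥48 hr, 37 °C.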
* = called active by the depositor; ? = inconclusive; . = not tested or not shown; [ ] = dose if it differs, or a comment. Most compounds without a hit are left out; they make up all but 19% or so of the library. Unless noted, calls follow the shape of the dose curve; as a rule, active = well fitted curve in the direction sought with a large enough effect; inconclusive = small, poorly fitted or top-dose-only effect, or another doubt; inactive = no such curve, though single readings can be large; an effect the other way counts as inactive or inconclusive.

SMILES	IL1B secr inh	S-ASM inh	TGFb inhibitor	TDP1 cell CPT	HepG2 tox	DT40 TDP1 no CPT
CCc1nnc(NC(=O)CCS(=O)(=O)Cc2ccccc2)s1	-5.6	-0.8%	-2.8%	14.6µM*	-10.0%	?
Cc1ccccc1OCC(O)CNC1CCCC1 (configuration not stated)	11.2	-2.1%	5.3%	-0.8%	5.7%	-5.9%
CCOc1ccc(N(CC)S(=O)(=O)N2CCCC(C(=O)Nc3cc(Cl)ccc3C)C2)cc1 (configuration not stated)	.	.	-24.7%	20.6µM*	-23.6%	16.4µM*
COc1ccc(CNC(=O)CCc2cn(C)c3ccccc23)cc1	.	.	-9.7%	-27.1%	-16.2%	-21.1%
COc1cc(S(=O)(=O)Nc2ccc(C)cc2)ccc1N=Cc1c(C)c(C#N)c(=O)n(C)c1O	0.6	3.7%	82.0%	?	-11.0%	13µM*
N#Cc1ccc(S(=O)(=O)N2CCCCC2c2cc(C(=O)Nc3cccc4c3CCCC4)no2)cc1 (configuration not stated)	6.7	.	-0.5%	?	-21.5%	?
Cc1ccc(OCC(O)CNCc2ccccc2)cc1C (configuration not stated)	?	4.2%	-10.3%	?	-33.2%	?
O=C(Nc1nc2ccccc2s1)c1ccc2sc([C@H]3C[C@H](O)[C@@H](CO)O3)nc2c1	7.9	.	-26.3%	16.4µM*	-41.2%	16.4µM*
COc1ccc(N2CCN(CCCNC(=O)c3ccc4nc(CCc5ccccc5)oc4c3)CC2)cc1	.	.	-13.8%	14.6µM*	-16.2%	16.4µM*
COc1cccc(-c2nc(S(=O)(=O)c3ccccc3)c(N3CCCCC3)o2)c1	.	.	-0.2%	?	-30.7%	16.4µM*
CC(=O)c1ccc(NC(=O)CN(C)S(=O)(=O)c2cnc[nH]2)cc1	.	.	-19.2%	-2.9%	-39.1%	1.0%
COc1ccc2nc(N3CCN(C(=O)c4ccco4)CC3)sc2c1	.	.	-8.9%	?	-24.3%	?
C/C(=N\Nc1nc(N)cc(Cl)n1)c1cccc(N)c1	-2.6	-3.2%	-19.7%	?	-25.5%	?
Cc1ccc(CN2CCN(/N=C/c3ccc(Cl)c([N+](=O)[O-])c3)CC2)cc1	-73.7*	-7.0%	5.2%	?	-18.0%	?
CC1CCN(S(=O)(=O)c2ccc3c(ccc(=O)n3CC(=O)Nc3cccc(F)c3)c2)CC1	.	.	?	14.6µM*	-25.8%	13µM*
[N-]=[N+]=N[C@@H](CCN1CC[C@H](NC(=O)OCc2ccccc2)CCC1=O)c1ccccc1	17.4	4.8%	?	?	-18.4%	?
CC1NC(=O)NC1CCCCCC(=O)NCCc1ccccc1 (configuration not stated)	-96.0*	0.3%	25.0%	-7.5%	7.5%	-8.7%
Cc1cccc(-c2ccc3c(c2)C2CC3CCN2C)c1 (configuration not stated)	-1.9	-2.6%	-14.6%	?	-30.4%	?
Cc1ccc2c(c1)c1c3n2CCN(CC(O)CNC(C)C)C3CCC1 (configuration not stated)	-56.7*	5.3%	15.5%	?	-14.3%	?
C=CCNC(=O)c1onc(CSc2ccccc2CC)c1C(=O)O	16.2	12.3%	-4.1%	-4.3%	-3.2%	-1.6%
CN(C)CCCNc1nc2cc(-c3ccccc3)sc2c(=O)n1C	0.0	.	-3.0%	20.6µM*	-19.2%	20.6µM*
Cn1c(=O)c2c(nc(NCCOc3ccc(F)cc3)n2C)n(C)c1=O	34.7	-0.1%	2.0%	?	17.1%	?
CCOc1cc(C(=O)Nc2ccc(S(=O)(=O)N3CCCCC3)cc2)ccc1OCC(=O)N1CCOCC1	11.0	-0.4%	0.0%	?	1.6%	?
COC(=O)C1=C(C)N(Cc2ccccc2)C(=S)N[C@H]1c1cccc(F)c1	-6.1	-12.4%	?	?	11.4%	-16.1%
COc1cccc(-c2ccc3c(c2)O[C@@H](CN(C)Cc2cncnc2)[C@@H](C)CN([C@H](C)CO)S3(=O)=O)c1	0.9	.	?	23.1µM*	-31.4%	9.2µM*
SMILES	IL1B secr inh	S-ASM inh	TGFb inhibitor	TDP1 cell CPT	HepG2 tox	DT40 TDP1 no CPT
FC(F)(F)c1nnc(-c2ccccc2)nc1Sc1ccccc1	-121.2*	-7.5%	?	14.6µM*	-83.7%	10.3µM*
CCC(=O)N1CCC1(C)C(=O)Nc1cccc2cccnc12 (configuration not stated)	2.0	.	12.9%	0.9%	4.9%	-15.6%
COCCn1c(=O)c(-c2ccc(Cl)cc2)nc2cnc(N3CCNCC3)nc21	.	.	.	6.51µM*	.	11.6µM*
O=C(c1ccco1)N1CCN(C(=O)c2cc(-c3ccccc3)nc3ccccc23)CC1	0.0	-0.7%	-14.9%	?	-26.3%	?
O=C(NCCc1ccccc1)c1cc(Sc2cccc(Cl)c2)nc2ccccc12	.	.	-4.9%	?	-11.0%	16.4µM*
CCn1c2ccccc2c2cc(NC(=O)c3cccc(OC)c3)ccc21	?	-6.2%	10.5%	8.91µM*	6.6%	7.94µM*
COc1ccc(Cl)cc1S(=O)(=O)N1CCN(CC(=O)Nc2ccccc2C(F)(F)F)CC1	.	.	-5.0%	?	-22.1%	?
CSCCC(NS(=O)(=O)c1ccccc1)C(=O)OC(C)C(=O)Nc1ccc(Cl)cn1 (configuration not stated)	56.9	-0.4%	7.3%	-2.1%	1.6%	16.9%
CCc1nnc(NC(=O)c2ccncc2)s1	1.0	1.5%	-14.3%	1.1%	-27.4%	-3.6%
CC(=O)N1CCN(C(=O)CSc2ncnc3sc(C)c(C)c23)CC1	10.9	3.8%	-14.6%	-3.2%	-5.7%	-3.9%
CCC[C@@H](CN1CCC[C@H]1CN1C(N)=NC[C@@H]1Cc1ccccc1)N1C[C@@H]([C@H](C)CC)N(CCc2ccc(Cl)c(Cl)c2)C1=N	?	-7.6%	-4.3%	?	-24.3%	?
OCc1cccc(-c2csc(C(O)c3ccccc3)n2)c1 (configuration not stated)	39.7	.	-15.8%	?	-19.2%	-13.0%
CCCCOc1ccc(C2=CSC3=NCCN23)cc1[N+](=O)[O-]	-25.2	-3.7%	-13.6%	?	-29.9%	29.1µM*
COc1ccc2[nH]cc(/C=C/C(=O)c3ccccc3)c2c1	-103.5*	14.4%	?	?	-20.1%	?
